{"source": "PubChem BioAssay (Tox21)", "note": "Records with an inconclusive call do not appear. Values without a mark were called inactive. Activity calls are given as the source filed them. The call rests on the fitted dose curve; in most records, active means well fitted cell-killing curve with a large enough effect in the repeat runs; inconclusive means weak or mixed curves, or effect the other way; inactive means no such curve, though single readings can be large or run the other way. On the % scale 0 is the no-effect control and ±100 the full control effect.", "data": [{"test": "qHTS assay to identify small molecule agonists of the estrogen receptor alpha (ER-alpha) signaling pathway in the presence of an antagonist - cell viability counter screen (AID 1259386);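 further: cells exposed to compounds for 22 h at 37 °C before the viability read; nearly all actives have a fitted effect of over 30% in size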", "conditions": "VM7Luc4E2 viability, CellTiter-Fluor fluorescence, 22 h; series mostly up to 92.4 µM; activity change, negative = cytotoxicity: at the top concentration", "summary_of_the_method": "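Using estrogen-depleted VM7Luc4E2 cells, the 15-concentration compound series was applied together with 10.0nM ICI-182,780 and incubated 22hr at 37C/5% CO2. Cell viability was then scored by CellTiter-Fluor.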", "values": [{"smiles": "CN1C(=O)CC(C)(c2ccccc2)C1=O", "note": "(stereo unspecified)", "activity change, negative = cytotoxicity": "7.37% [at 42.5 µM]"}, {"smiles": "CC(=O)Nc1ccccc1C", "activity change, negative = cytotoxicity": "1.49%"}, {"smiles": "Cc1cc(OI)c(C(C)C)cc1-c1cc(C(C)C)c(OI)cc1C", "activity change, negative = cytotoxicity": "3.18% [at 42.5 µM]"}, {"smiles": "CCCOCCOCCO", "activity change, negative = cytotoxicity": "3.11%"}, {"smiles": "CC(=O)Nc1ccc(N)cc1", "activity change, negative = cytotoxicity": "-0.165%"}, {"smiles": "CC1=C(C=O)C(C)(C)CCC1", "activity change, negative = cytotoxicity": "3.06%"}, {"smiles": "C=CCCCCCCCCCCCCCCCC", "activity change, negative = cytotoxicity": "-0.26% [at 8.39 µM]"}, {"smiles": "CN1Cc2cc(C(=O)N3CCC(C4CCNCC4)CC3)ccc2N[C@@H](CC(=O)O)C1=O", "activity change, negative = cytotoxicity": "4.98% [at 42.5 µM]"}, {"smiles": "Cc1ccccc1N1C(=O)c2cc(S(N)(=O)=O)c(Cl)cc2NC1C", "note": "(stereo unspecified)", "activity change, negative = cytotoxicity": "0.469% [at 42.5 µM]"}, {"smiles": "CC(CCO)CCc1ccccc1", "note": "(stereo unspecified)", "activity change, negative = cytotoxicity": "-0.298%"}, {"smiles": "O=C(O)c1snc(Cl)c1Cl", "activity change, negative = cytotoxicity": "0.565%"}, {"smiles": "Cc1nc2ccccc2s1", "activity change, negative = cytotoxicity": "-0.323%"}, {"smiles": "CCn1cc(C(=O)O)c(=O)c2cc(F)c(N3CCNCC3)nc21", "activity change, negative = cytotoxicity": "0.702% [at 42.5 µM]"}, {"smiles": "NC(=O)Nc1ccc(Cl)cc1", "activity change, negative = cytotoxicity": "-1.48%"}, {"smiles": "Cc1ccnc2ccccc12", "activity change, negative = cytotoxicity": "5.52%"}, {"smiles": "CN1CCN(c2c(F)cc3c(=O)c(C(=O)O)cn4c3c2OCN4C)CC1", "activity change, negative = cytotoxicity": "0.0729% [at 19 µM]"}, {"smiles": "NCC1CCCC(CN)C1", "note": "(stereo unspecified)", "activity change, negative = cytotoxicity": "-8.93%"}, {"smiles": "CCC(=O)OC/C=C/c1ccccc1", "Potency": "inactive"}, {"smiles": "CCCCCCCCCOC(C)=O", "activity change, negative = cytotoxicity": "-2.63%"}, {"smiles": "CO[C@H]1O[C@H](CO)[C@@H](O)[C@H](O)[C@H]1O", "activity change, negative = cytotoxicity": "2.97%"}, {"smiles": "O=S1OCCO1", "activity change, negative = cytotoxicity": "0.0632%"}, {"smiles": "O=C(O)C(Cc1cc(I)c(O)c(I)c1)c1ccccc1", "note": "(stereo unspecified)", "activity change, negative = cytotoxicity": "-1.45% [at 42.5 µM]"}, {"smiles": "CC(CCc1ccc2c(c1)OCO2)NN", "note": "(stereo unspecified)", "activity change, negative = cytotoxicity": "2.08% [at 42.5 µM]"}, {"smiles": "CC1CC(O)CC(C)(C)C1", "note": "(stereo unspecified)", "activity change, negative = cytotoxicity": "-0.336%"}, {"smiles": "CCCCCCOC(=O)C(C)C", "activity change, negative = cytotoxicity": "-3.31%"}, {"smiles": "CCCC(=O)O[C@]1(C(=O)COC(=O)CC)CC[C@H]2[C@@H]3CCC4=CC(=O)CC[C@]4(C)[C@H]3[C@@H](O)C[C@@]21C", "activity change, negative = cytotoxicity": "2.18% [at 19 µM]"}]}]}
